Data taken from PubChem BioAssay.
“And” between values parts separate entries of the source, which are not always exact repeats. Equal values may be shown once. Inconclusive results are not listed. The source made the active and inactive calls.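 Rule for the calls, unless noted: active = normalized viability below 100% at a tested concentration; inactive = the rest.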

How the values were obtained:
[1] = liver-stage malaria parasite growth inhibition, primary screen, cell-based, HepG2, luciferase luminescence, HepG2 viability (AID 624349; in the data active = parasite load remaining mostly below about 12%, no sharp cut-off; inactive = mostly above about 10%;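 note: 100% = mean of DMSO negative control wells on the same plate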); details: P. berghei liver stage in HepG2, luciferase luminescence, concentration not given here; parasite load remaining: stronger effect = lower value; viability: measured here: HepG2 viability without parasites
[2] = stimulators of nuclear beta-catenin in C2C12, primary screen, imaging, WNT3A-conditioned medium, mouse C2C12, NPC library (AID 1117326; in the data active = nuclear beta-catenin stimulation mostly above about 4.2%, no sharp cut-off; inactive = mostly below about 10%); details: stronger effect = higher value
[3] = stimulators of insulin release from INS-1E, primary screen, cell-based, 5 mM glucose, NPC library (AID 1117329;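 active = compound raises insulin release from rat beta cells at 5 mM glucose, no numeric limit stated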); details: rat INS-1E insulin secretion, at 10 µM, stronger effect = higher value
[4] = growth inhibition of GSK3B-pretreated HCT116 cells – cell-based, CellTiter-Glo, 0.2 to 20 µM (AID 1117336;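 active = compounds lowering colon cancer cell viability after pretreatment blocking the GSK3B kinase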); details: HCT116 viability after GSK3B inhibitor, at 20 µM, stronger effect = higher value
[5] = inhibition of endothelial tube formation, primary screen, imaging, VEGF stimulated, CD31 staining, tube area, NPC library (AID 1117340;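 active = compound that reduces growth-factor-driven endothelial tube area in a mixed cell culture, no cutoff stated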); details: VEGF-stimulated ADSC/ECFC co-culture, at 10 µM, stronger effect = higher value
[6] = glucagon-like peptide 1 release enhancers, primary assay, NCI-H716 cell line, NPC library (AID 1117341;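 active = compound raises GLP1 secretion from the human gut endocrine cells, with no numeric limit stated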); details: NCI-H716 cells, at 10 µM, stronger effect = higher value
[7] = HCT116 colon cancer cell growth inhibition, primary screen, CellTiter-Glo luminescence, NPC library (AID 1117342;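 active = compounds that lower survival of HCT116 colon cancer cells in the luminescence readout, no numeric limit stated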); details: at 20 µM (top of the series)
[8] = CellTiter-Glo luminescent readout of SW480 viability loss, NPC library primary (AID 1117343;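 active = compounds that lower viability of the colon cancer cells in the luminescence readout, with no numeric limit stated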); details: CellTiter-Glo luminescence; at 20 µM (top of the series) unless noted
[9] = decreased DLD-1 cellular survival, CellTiter-Glo luminescent readout, NPC compound collection, primary HTS (AID 1117346;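 active = compounds that lower survival of DLD-1 colon cancer cells in the luminescence readout, no cutoff given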); details: DLD-1 viability, CellTiter-Glo luminescence; at 20 µM (top of the series)
[10] = test system: Aerobactin synthetase IucA (Klebsiella pneumoniae); experiment: IucA aerobactin synthetase inhibitors, biochemical, Tocris library, absorbance (AID 1345561; call rule not given here;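 note: 100% = enzyme without compound and 0% = no enzyme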); details: purified IucA enzyme assay, absorbance (OD) read-out; stronger effect = lower value;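 tested at 8 µM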
[11] = growth inhibition of DIPG glioma cells, dose response, cell-based, SU-DIPG-XVII, MIPE5.0, CellTiter-Glo, qHTS (AID 1347060; cut-off not given, nearly all actives have AC50 up to about 26 µM;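 note: cells exposed to compound for 48 hours before viability readout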); details: SU-DIPG-XVII viability, CellTiter-Glo ATP luminescence
[12] = growth inhibition of DIPG glioma cells, dose response, cell-based, SU-DIPG-XIII, MIPE4.0, CellTiter-Glo, qHTS (AID 1347061; cut-off not given, nearly all actives have AC50 up to about 37 µM;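 note: cells exposed to compound for 48 hours before readout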); details: SU-DIPG-XIII viability, CellTiter-Glo ATP luminescence
[13] = SU-DIPG-XXV glioma cell viability, MIPE5.0 library, qHTS (AID 1347068; cut-off not given, nearly all actives have IC50 up to about 30 µM)
[14] = sensitizers of A549 cells to miR-34 induction, primary screen, imaging, A549 dox-inducible miR-34, nuclei and caspase counts (AID 1347080;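 active = compounds whose cell count with miR-34 switched on is under 0.7 times the count with it off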); details: A549 miR-34 inducible, Hoechst nuclei count, 48 h
[15] = survival rescue of mitochondrial mutant cells in low glucose, primary screen, MELAS cybrids, Rieske KO mouse fibroblasts, CellTiter-Glo (AID 1508586);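 note: z relative to plate mean and SD of compound and empty wells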
[16] = ovarian cancer cell viability with rucaparib, profiling panel, oncology-focused library, rucaparib conditional (AID 1508598); details: patient-derived ovarian cancer cells, CellTiter-Glo viability, 144 h, stronger effect = lower value
[17] = target: NAD(+) hydrolase SARM1 (Homo sapiens) (UniProt Q6SZW1); experiment: SARM1 TIR NADase inhibitors, cell lysate, NAD-Glo luminescence (AID 1508614;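 active = compound whose remaining NAD level is above about 45 nM, limit read from the data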;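 note: higher remaining NAD means stronger inhibition of SARM1 NADase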); details: SAM-TIR HEK293T lysate NADase, at 1 µM, stronger effect = higher value
Chain of NAD(+) hydrolase SARM1 (Homo sapiens) (Q6SZW1 whole entry, looked up): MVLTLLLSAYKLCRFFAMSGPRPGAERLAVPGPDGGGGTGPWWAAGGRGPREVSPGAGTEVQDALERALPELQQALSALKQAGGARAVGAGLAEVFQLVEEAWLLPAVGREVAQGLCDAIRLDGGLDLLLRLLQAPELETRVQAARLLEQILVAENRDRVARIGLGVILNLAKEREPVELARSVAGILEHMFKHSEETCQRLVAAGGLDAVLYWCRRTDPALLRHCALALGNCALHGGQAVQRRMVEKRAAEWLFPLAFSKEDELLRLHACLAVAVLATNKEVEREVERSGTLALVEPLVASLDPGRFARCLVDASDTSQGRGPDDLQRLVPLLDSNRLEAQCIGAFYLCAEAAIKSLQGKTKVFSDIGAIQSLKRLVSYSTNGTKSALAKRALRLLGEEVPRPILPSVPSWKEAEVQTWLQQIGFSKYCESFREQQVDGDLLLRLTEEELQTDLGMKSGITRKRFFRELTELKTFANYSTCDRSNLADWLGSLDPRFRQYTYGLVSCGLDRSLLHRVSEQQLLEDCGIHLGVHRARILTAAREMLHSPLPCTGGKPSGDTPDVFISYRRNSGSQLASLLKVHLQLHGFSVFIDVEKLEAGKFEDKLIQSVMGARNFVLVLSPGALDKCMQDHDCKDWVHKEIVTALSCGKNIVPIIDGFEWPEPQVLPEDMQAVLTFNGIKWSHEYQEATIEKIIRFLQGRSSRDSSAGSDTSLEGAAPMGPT

[18] = viability rescue of complex I mutant cybrids, primary screen, cell-based, galactose medium, ATP luminescence (AID 1645843;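 active = z-score of at least 1.8 in each of two replicates, scored against plate mean and spread of sample wells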;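 note: positive z means more ATP and so rescue of galactose-driven cybrid death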); details: complex I mutant cybrid cells, 72 h, stronger effect = higher value
[19] = differential killing of epithelial or mesenchymal cells, primary screen, imaging, PC-3E GFP, TEM4-18 mCherry, co-culture (AID 1345086;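 active = compounds killing one labelled cell type while sparing the other, by normalised counts and ratio limits, not self-fluorescent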;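 for all read-outs here: cells exposed to compound for 72 h before imaging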;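 for red/green cell ratio (normalised): normalised mesenchymal count divided by normalised epithelial count so high means epithelial killing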); details: imaging cell counts, at 1 µM; for red/green cell ratio (normalised): actives lie on both sides, counts scaled to control wells, 1 = unselective
[20] = stronger effect = lower value, cell number ratio, induced over uninduced
[21] = measured here: relative caspase fold change +Dox/-Dox
[22] = measured here: total cells with miR-34 induction, stronger effect = lower value
[23] = measured here: total cells without miR-34 induction
[24] = measured here: epithelial PC-3E GFP cell survival
[25] = measured here: mesenchymal TEM4-18 mCherry cell survival

Nc1nc(Cl)nc2c1ncn2[C@@H]1O[C@H](CO)[C@@H](O)[C@@H]1F
3880 and 3040: cell count [14, 22]
3820 and 3160: cell count [14, 23]
1.45 and 0.847: fold change [14, 21]
84%: viability [1]
17.4%: nuclear beta-catenin stimulation ([2]; stimulation, at 2 µM)
inactive: parasite load remaining [1] 11.2% | nuclear beta-catenin stimulation ([2]; at 10 µM) 30.8% | insulin secretion stimulation [3] 0.1% | GLP1 secretion stimulation [6] 0.3% | viability decrease (inhibition) [9] 43.5% | remaining activity [10] 104% | outcome [12] | outcome [13] | fold change [14, 20] 1.02 and 0.96 | viability ([16]; at 0.000305 µM, OCI-C5x cells, with rucaparib 10 µM, 100% = cells with rucaparib alone) 115% | viability ([16]; at 0.000305 µM, OCI-C5x cells, without rucaparib) 107% | viability ([16]; at 0.000305 µM, OCI-P5x cells, with rucaparib 20 µM, 100% = cells with rucaparib alone) 116% | viability ([16]; at 0.000305 µM, OCI-P5x cells, without rucaparib) 113% | viability ([16]; at 0.00122 µM, OCI-C5x cells, with rucaparib 10 µM, 100% = cells with rucaparib alone) 118% | viability ([16]; at 0.00122 µM, OCI-C5x cells, without rucaparib) 113% | viability ([16]; at 0.00122 µM, OCI-P5x cells, with rucaparib 20 µM, 100% = cells with rucaparib alone) 112% | viability ([16]; at 0.00122 µM, OCI-P5x cells, without rucaparib) 109% | viability ([16]; at 0.00488 µM, OCI-C5x cells, with rucaparib 10 µM, 100% = cells with rucaparib alone) 116% | viability ([16]; at 0.00488 µM, OCI-C5x cells, without rucaparib) 110% | viability ([16]; at 0.00488 µM, OCI-P5x cells, with rucaparib 20 µM, 100% = cells with rucaparib alone) 115% | viability ([16]; at 0.00488 µM, OCI-P5x cells, without rucaparib) 118% | viability ([16]; at 0.0195 µM, OCI-C5x cells, with rucaparib 10 µM, 100% = cells with rucaparib alone) 113% | viability ([16]; at 0.0195 µM, OCI-C5x cells, without rucaparib) 112% | viability ([16]; at 0.0195 µM, OCI-P5x cells, with rucaparib 20 µM, 100% = cells with rucaparib alone) 111% | viability ([16]; at 0.0781 µM, OCI-P5x cells, with rucaparib 20 µM, 100% = cells with rucaparib alone) 111% | remaining NAD [17] 10 nM | z-score [18] -0.56 and -2.21
-2.1: z-score ([15]; MELAS cybrid survival, CellTiter-Glo 48 h, stronger effect = higher value)
2.02: z-score ([15]; Rieske KO mouse fibroblast survival, CellTiter-Glo 72 h)
active: viability decrease [4] 44.1% | tube area decrease [5] 104% | inhibition of viability [7] 80.9% | viability decrease (inhibition) [8] 59.6% | AC50 [11] 332 nM | viability ([16]; at 0.0195 µM, OCI-P5x cells, without rucaparib) 95% | viability ([16]; at 0.0781 µM, OCI-C5x cells, with rucaparib 10 µM, 100% = cells with rucaparib alone) 98% | viability ([16]; at 0.0781 µM, OCI-C5x cells, without rucaparib) 78.6% | viability ([16]; at 0.0781 µM, OCI-P5x cells, without rucaparib) 84.8% | viability ([16]; at 0.313 µM, OCI-C5x cells, with rucaparib 10 µM, 100% = cells with rucaparib alone) 24% | viability ([16]; at 0.313 µM, OCI-C5x cells, without rucaparib) 24.6% | viability ([16]; at 0.313 µM, OCI-P5x cells, with rucaparib 20 µM, 100% = cells with rucaparib alone) 57.8% | viability ([16]; at 0.313 µM, OCI-P5x cells, without rucaparib) 29.3% | viability ([16]; at 1.25 µM, OCI-C5x cells, with rucaparib 10 µM, 100% = cells with rucaparib alone) 22.5% | viability ([16]; at 1.25 µM, OCI-C5x cells, without rucaparib) 23.9% | viability ([16]; at 1.25 µM, OCI-P5x cells, with rucaparib 20 µM, 100% = cells with rucaparib alone) 42.3% | viability ([16]; at 1.25 µM, OCI-P5x cells, without rucaparib) 20.5% | viability ([16]; at 5 µM, OCI-C5x cells, with rucaparib 10 µM, 100% = cells with rucaparib alone) 19.1% | viability ([16]; at 5 µM, OCI-C5x cells, without rucaparib) 19.7% | viability ([16]; at 5 µM, OCI-P5x cells, with rucaparib 20 µM, 100% = cells with rucaparib alone) 36.1% | viability ([16]; at 5 µM, OCI-P5x cells, without rucaparib) 18.2%

CCCCCCCCCCOc1cc2c(=O)c(C(=O)OCC)c[nH]c2cc1OCC
1.91: fold change [14, 21]
-0.1%: nuclear beta-catenin stimulation ([2]; stimulation, at 2 µM)
101%: viability [1]
inactive: nuclear beta-catenin stimulation ([2]; at 10 µM) -2.3% | insulin secretion stimulation [3] -0.4% | viability decrease [4] -29.2% | tube area decrease [5] -2% | GLP1 secretion stimulation [6] 1.3% | inhibition of viability [7] -5.6% | viability decrease (inhibition) [8] -212% | viability decrease (inhibition) [9] -42% | red/green cell ratio (normalised) [19] 1 | fold change [14, 20] 0.938 | remaining NAD [17] 10 nM
11900: cell count [14, 23]
11200: cell count [14, 22]
active: parasite load remaining [1] 0.015%
0.98: normalised cell number [19, 24] | normalised cell number [19, 25]

NC(=O)c1cc[n+](CC2=C(C(=O)[O-])N3C(=O)[C@@H](NC(=O)Cc4cccs4)[C@H]3SC2)cc1
inactive: parasite load remaining [1] 91.4% | nuclear beta-catenin stimulation ([2]; at 10 µM) -2.2% | insulin secretion stimulation [3] 11.8% | viability decrease [4] 10.6% | tube area decrease [5] -7.6% | GLP1 secretion stimulation [6] 0.9% | inhibition of viability [7] -2.6% | viability decrease (inhibition) [8] 3.4% | viability decrease (inhibition) [9] 5.4% | red/green cell ratio (normalised) [19] 0.75 | fold change [14, 20] 0.969 | remaining NAD [17] 10 nM
73.4%: viability [1]
-0.6%: nuclear beta-catenin stimulation ([2]; stimulation, at 2 µM)
0.94: normalised cell number [19, 25]
0.479: fold change [14, 21]
10100: cell count [14, 23]
1.26: normalised cell number [19, 24]
9810: cell count [14, 22]
